The values that follow come from PubChem BioAssay AID463254 (National Center for Advancing Translational Sciences (NCATS), 2010).

Out of some 330,000 compounds screened, about 40 (0.01%) were called active. This excerpt belongs to a sample that is enriched for actives. A number with no mark means an inactive call. Calls follow the shape of the dose curve; as a rule, active = well fitted inhibition curve with a large enough effect; inconclusive = small, poorly fitted or top-dose-only effect, or effect the other way; inactive = flat fitted curve, though single readings scatter.
Potency is read from the fitted curve at half-maximal effect.

Ubiquitin carboxyl-terminal hydrolase 2 (Homo sapiens), sequence (O75604 whole entry, looked up): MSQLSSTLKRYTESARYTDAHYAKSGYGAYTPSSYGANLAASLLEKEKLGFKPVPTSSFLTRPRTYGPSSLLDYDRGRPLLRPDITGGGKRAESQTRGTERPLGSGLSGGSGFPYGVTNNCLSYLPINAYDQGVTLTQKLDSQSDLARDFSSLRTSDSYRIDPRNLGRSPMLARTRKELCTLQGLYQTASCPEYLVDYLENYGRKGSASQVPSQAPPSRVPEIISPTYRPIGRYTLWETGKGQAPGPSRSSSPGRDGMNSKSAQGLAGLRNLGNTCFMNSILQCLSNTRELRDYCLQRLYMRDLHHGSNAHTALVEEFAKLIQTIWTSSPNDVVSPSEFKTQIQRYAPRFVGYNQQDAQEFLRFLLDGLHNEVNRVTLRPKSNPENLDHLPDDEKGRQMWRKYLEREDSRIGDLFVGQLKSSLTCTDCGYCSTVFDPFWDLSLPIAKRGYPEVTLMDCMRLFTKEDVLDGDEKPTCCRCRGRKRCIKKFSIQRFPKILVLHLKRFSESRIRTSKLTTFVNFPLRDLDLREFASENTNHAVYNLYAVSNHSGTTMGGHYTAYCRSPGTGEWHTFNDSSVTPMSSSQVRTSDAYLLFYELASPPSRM

For this experiment, the target named is Ubiquitin carboxyl-terminal hydrolase 2 (Homo sapiens) (UniProt O75604). Description: qHTS Assay for Inhibitors of Ubiquitin-specific Protease USP2a Using CHOP2 as the Reporter.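 As to activity change, negative = inhibition: plate controls were DMSO wells for no effect and full inhibition by NEM control for full effect.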 Particulars: USP2 core, Ub-CHOP2 coupled fluorogenic reporter, 485/531; series mostly up to 38.3 µM; activity change, negative = inhibition: at the top concentration. The essentials:
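USP2 core (10nM final) preincubated 30min RT with compound in 20mM Tris-HCl pH 8.0, 2mM CaCl2, 2mM beta-mercaptoethanol, 0.05% CHAPS; 25nM Ub-CHOP2 plus 25nM reporter substrate added, fluorescence (Ex485/Em531) read after 60min.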
For `COc1ccc(C(=O)NCC2CCCCC2)cc1S(=O)(=O)N1CCCC1`, the “activity change, negative = inhibition” value is -1.57%. For `CCn1cc(C(=O)NCc2ccc(OC)cc2OC)c(=O)c2ccc(C)nc21`, the “activity change, negative = inhibition” value is 2.65%. The same measure, in the same setting: the value for `COc1ccc(C2COC(=O)C2=N)c(NC(=O)c2ccccc2)c1` (stereo not drawn) was 2.76%; that for `COc1ccc(C(CC(=O)Nc2ccc(C)cc2)NC(=O)C(F)(F)F)cc1` (stereo not drawn) was 6%; that for `CCCCN(Cc1ccccc1)C(=O)C1CCN(Cc2sccc2C)CC1` was 1.08%.

As for `CC(=O)c1c(OCC(=O)N(C)C2CCCCC2)ccc2c(C)cc(=O)oc12`, the “activity change, negative = inhibition” value was 7.53%. Still for that read-out and setting: the value for `Cc1ccc(NS(=O)(=O)c2ccc3c(c2)CC(=O)N3)cc1Cl` was -3.81%; that for `CCN(CC)C(=O)CSC(Nc1cccc(F)c1)=C(C#N)C#N` was -1.62%. Consider `C#CCOCCOCCOCCNc1nc(N2CCN(C(=O)CCCCCCCCCCNC(=O)[C@H]([C@@H](C)CC)n3cc(CCCCN=C(N)N)nn3)CC2)nc(N2CCN(C(=O)CCCCCCCCCCNC(=O)[C@H](CO)n3cc(CCCSC)nn3)CC2)n1`, for which the Potency was 6.31 µM (active). Consider `C[C@@]12C(=O)N(c3cccc(Br)c3)C(=O)N1[C@H](c1ccc(Cl)cc1)[C@@H]1C(=O)N(C3CCCCC3)C(=O)[C@@H]12`, for which the “activity change, negative = inhibition” value is 3.37%.

On to `CC1CCN(C(=O)c2ccc(S(=O)(=O)Cc3cc(F)ccc3F)c([N+](=O)[O-])c2)CC1`, for which the “activity change, negative = inhibition” value was 3.21%. `O=C(Nc1cccc(Cl)c1)c1cncn1-c1ccc(F)cc1`: the “activity change, negative = inhibition” value is -13.3%.

For the compound `Cn1c(SCC(=O)Nc2nccs2)nnc1-c1cccnc1`, the “activity change, negative = inhibition” value was 4.4%. On the same count and under the same terms, as for `Cc1cccc(OCC(O)CN2CCN(CCN3C(=O)c4cccc5cccc(c45)C3=O)CC2)c1C` (stereo not drawn), the figure is 10.9%; as for `Cc1c(C)c(C)c(S(=O)(=O)NCCc2ccccn2)c(C)c1C`, 2.74%. On the same count and under the same terms, as for `COc1ccc(-c2nc3cc(C)ccn3c2NC2CCCCC2)cc1SC1CCCCC1`, the figure is -1.09%. For the compound `COc1ccc(OC)c(-c2c(=O)n(OCc3ccccc3Br)c3ccccc3[n+]2[O-])c1`, the “activity change, negative = inhibition” value was -0.713%. Same read-out and setting: the value for `Cc1cccc(C)c1NC(=O)C1(C)c2cccc[n+]2CC(=O)N1Cc1cccs1` (stereo not drawn) was 1.33%; that for `CN(C(=O)CCn1c(=S)oc2ccccc21)C1CCCCC1` was -0.0558%. The same measure, in the same setting: as for `CCOC(=O)c1cc(-c2ccc(Cl)s2)nc2c1c(C)nn2C`, the figure is 1.07%; as for `Cc1ccc(C2(C(F)(F)F)N=C3Sc4cc(C)cc(C)c4N3C(=O)N2)cc1` (stereo not drawn), 0.557%; as for `COc1cc(C)c(S(=O)(=O)N2CCOCC2)c(C)c1C`, -0.633%. As to `O=c1c2ccccc2[nH]c(=S)n1CCN1CCC(=C(c2ccc(F)cc2)c2ccc(F)cc2)CC1`, the “activity change, negative = inhibition” value is -1.11%. As for `CC(=O)C1=C(C)NC(=O)NC1c1cc(Br)ccc1OCC#N` (stereo not drawn), the “activity change, negative = inhibition” value was 2.25%. Take `[O-][n+]1c2c(nn1-c1ccc(Cl)c(Cl)c1)-c1nonc1CC2`: the “activity change, negative = inhibition” value was -1.77%. On to `CCC(C)c1ccc(NC(=S)NCc2ccccn2)cc1` (stereo not drawn), for which the “activity change, negative = inhibition” value is 0.409%.

Turning to `Cc1cccc(N2CCN(Cc3nc(C4CC4)no3)CC2)n1`, the “activity change, negative = inhibition” value was -0.896%. As to `C=CC(COCc1ccccc1)N(Cc1ccccc1)S(=O)(=O)c1ccccc1Br` (stereo not drawn), the “activity change, negative = inhibition” value was 0.383%. On the same count and under the same terms, as for `O=C(CCS(=O)(=O)c1ccccc1Cl)Nc1ccc(S(=O)(=O)Nc2ncccn2)cc1`, the figure is 7.43%; as for `c1ccc2c(c1)C(=NC1CCCCC1)NC2=NC1CCCCC1`, 3.21%; as for `Cc1cc(-c2n[nH]c(=S)n2/N=C/C(Br)=C/c2ccccc2)n[nH]1`, 0.983%. On the same count and under the same terms, as for `CCOC(=O)N1CCN(S(=O)(=O)c2ccc3c(c2)C(C)C(=O)N3)CC1` (stereo not drawn), the figure is -0.965%. Same read-out and setting: the value for `CCn1c(SC(C)C(=O)Nc2ccc(N3CCOCC3)cc2)nnc1-c1ccco1` (stereo not drawn) was -0.0305%.

As for `CC1(C)CC(=O)c2cc(OCC(=O)NCC3CCCO3)ccc2O1` (stereo not drawn), the “activity change, negative = inhibition” value was 0.36%.

As for `CC(C)(C)NC(=O)CSC(=Nc1ccccc1F)NC#N`, the “activity change, negative = inhibition” value is 0.691%. As to `COc1ccc(CCOC(=O)CNC(=O)c2ccc(Cl)cc2Cl)cc1`, the “activity change, negative = inhibition” value was -0.806%. The same measure, in the same setting: the value for `Cc1c(-c2nn(C)c(=O)c3ccccc23)oc2ccc(F)cc2c1=O` was 0.493%; that for `N#CCC(=O)Nc1ccc(C(=O)OCC(=O)Nc2sc3c(c2C#N)CCCC3)cc1` was 0.193%. With `CCN(CC(=O)Nc1ccc(NC(C)=O)cc1)C(=O)C1CC(=O)N(Cc2ccc(C)cc2)C1` (stereo not drawn), the “activity change, negative = inhibition” value is 1.17%. `COc1ccc(Nc2ncc(C(=O)N3CCN(c4ccccc4OC)CC3)c3ccccc23)cc1`: the “activity change, negative = inhibition” value was -0.293%.

As to `Cc1nc(NC2=NC(C(=O)Nc3ccc(Cl)cc3)CC(=O)N2)nc2ccccc12` (stereo not drawn), the “activity change, negative = inhibition” value is 0.0715%. As to `O=[N+]([O-])c1cc([N+](=O)[O-])c2cccnc2c1O`, the “activity change, negative = inhibition” value was -3.58%. As for `CC(C)(C)n1ncc2c(=O)n(Cc3ccc(Cl)cc3)cnc21`, the “activity change, negative = inhibition” value is -1.06%. In the case of `CCN(CC)C(=O)CSc1nnc(-c2ccc(S(=O)(=O)NCc3ccccc3Cl)cc2)o1`, the “activity change, negative = inhibition” value is -3.22%. On the same count and under the same terms, the value for `Cc1ccc(NC(=O)CC2C(=O)N(Cc3ccccc3)C(=S)N2NC(=O)c2cccc(F)c2)c(C)c1` (stereo not drawn) was 2.98%; that for `Cn1c(=O)c2cc(S(=O)(=O)NCCC(=O)Nc3ccc(F)cc3F)ccc2n(C)c1=O` was 4.64%. Turning to `CCOC(=O)c1c(CNCc2ccccc2F)c2sc(C)cc2n1C`, the “activity change, negative = inhibition” value was 3.82%. Take `COC(=O)c1ccccc1Oc1c(F)c(F)nc(N2CCOCC2)c1F`: the “activity change, negative = inhibition” value was 1.09%. Regarding `CCCOc1ccc(C(=O)C(CCC(CNCC)C(=O)c2ccc(OCCC)cc2)CNCC)cc1` (stereo not drawn), the “activity change, negative = inhibition” value is 3.9%. As for `CC(=O)c1ccc(NC(=O)C2CCCN2S(=O)(=O)c2cccs2)cc1` (stereo not drawn), the “activity change, negative = inhibition” value is -0.28%. With `COc1ccccc1/C=C/C(=O)OCC(=O)NC1CCCCCC1`, the “activity change, negative = inhibition” value is -1.68%.

Take `CCOc1ccc(NC(=O)CCNC(=O)c2ccc(Br)cc2)cc1`: the “activity change, negative = inhibition” value is 1.18%. Turning to `Cc1ccc(C2NC(C(=O)O)CS2)cc1` (stereo not drawn), the “activity change, negative = inhibition” value is -0.252%.
